The nature of the experiment: HT29 colon tumor cell growth inhibition, primary screen, imaging, high content imaging, 72 h, CellTiter-Glo (AID 772).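 On condensed nuclei: condensed means nuclear area below control median minus 1.5 SD.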 Conditions: HCS imaging cell count, at 10 µM, stronger effect = higher value; for condensed nuclei: measured here: percent cells with condensed nuclei. For orientation: In ATP-based viability assays light output follows the ATP content of the culture.
Setting [1] is: measured here: ATP CellTiter-Glo viability.

In PubChem BioAssay AID772 (SRMLSC, 2007) one finds growth inhibition and condensed nuclei data, which are given here for 48 compounds.

About 20 (0.6%) of roughly 3,300 compounds were called active.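 How the source made its calls: active means growth inhibition above 90%, meaning viable cell count cut by more than 90% versus vehicle controls; inactive means growth inhibition below 90%.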 Many of the other results were omitted from the sample, so actives are more common in it than they were.

As to `CCOC(=O)c1c(C)n(C)c2ccc(OC)c(NC(=O)CCN3CCSCC3)c12`, the growth inhibition is -24% (inactive) and the condensed nuclei came out at 1.98%. Moreover, the growth inhibition under setting [1] is -19.5%.

As for `CC(=O)c1cc(C#N)c(SCc2ccncc2)nc1C`, the growth inhibition was 26.3% (inactive) and the condensed nuclei worked out at 4.17%. For the same compound, the growth inhibition under setting [1] is 11%.

As for `CCOC(=O)CSc1nnc2n(Cc3ccccc3)c(=O)c3c4c(sc3n12)CCC4`, the growth inhibition is 17.8% (inactive) and the condensed nuclei is 16.9%. Further, the growth inhibition under setting [1] was -5.86%.

For the compound `C=CCc1cccc(/C=N/n2cnnc2)c1O`, the growth inhibition is 34.7% (inactive) and the condensed nuclei is 13.3%. The growth inhibition under setting [1] came out at 20.1%.

In the case of `CO[C@H]1C[C@@H]2CC[C@@H](C)[C@@](O)(O2)C(=O)C(=O)N2CCCC[C@H]2C(=O)O[C@H]([C@H](C)C[C@@H]2CC[C@@H](O)[C@H](OC)C2)CC(=O)[C@H](C)C=C(C)[C@@H](O)[C@@H](OC)C(=O)[C@H](C)C[C@H](C)C=CC=CC=C1C`, the growth inhibition was 19.1% (inactive) and the condensed nuclei was 2.81%. Under setting [1], the growth inhibition is -4.98%.

For `CC(NC(=O)NCc1cccnc1)(C(F)(F)F)C(F)(F)F`, the growth inhibition was -58% (inactive) and the condensed nuclei was 7.24%. Moreover, the growth inhibition under setting [1] is -34.9%.

`CC1(C)Cc2c(C#N)c(SCCOc3ccccc3)nc(N3CCOCC3)c2CO1`: the growth inhibition is -23.3% (inactive) and the condensed nuclei worked out at 0.88%. Besides, the growth inhibition under setting [1] was -59.6%.

In the case of `C=CCc1cccc(CNc2nc3ccccc3n2C(C)C)c1O`, the growth inhibition was 95.1% (active) and the condensed nuclei is 14.6%. In addition, under setting [1], the growth inhibition was determined as 88.3%.

For the compound `Cc1ccc(OCC(=O)NCC(=O)n2nc(C)cc2C)cc1`, the growth inhibition was -54.1% (inactive) and the condensed nuclei was determined as 2.73%. Further, the growth inhibition under setting [1] is -44.3%.

Turning to `CC(=O)C1=C(O)C(=O)N(c2ccc(C(=O)O)cc2)C1c1ccccc1` (centres undefined), the growth inhibition is -93.1% (inactive) and the condensed nuclei was found to be 4.2%. The growth inhibition under setting [1] was found to be -74.7%.

Take `C=CCNc1nc(-c2ccc(O)c(C(N)=O)c2)cs1`: the growth inhibition is -5% (inactive) and the condensed nuclei stood at 8.5%. Further, the growth inhibition under setting [1] turned out to be 38.5%.

Turning to `COc1ccc(CSc2nnc3n(C)c(=O)c4c5c(sc4n23)CCCC5)cc1`, the growth inhibition was -75.3% (inactive) and the condensed nuclei was 2.4%. Further, the growth inhibition under setting [1] was found to be -39.3%.

As to `CCN(CC)Cc1cc(C(C)=O)ccc1OCC(C)C`, the growth inhibition was -17.7% (inactive) and the condensed nuclei worked out at 2.8%. Besides, under setting [1], the growth inhibition turned out to be -47.7%.

As for `Cc1nn(C)cc1C1C2=C(CC(C)(C)CC2=O)OC2=C1C(=O)CC(C)(C)C2`, the growth inhibition was -19.8% (inactive) and the condensed nuclei is 2.88%. Also, the growth inhibition under setting [1] is -38.9%.

With `Clc1ccc(-n2ncc3c(NCc4cccs4)ncnc32)cc1`, the growth inhibition is -12.9% (inactive) and the condensed nuclei turned out to be 2.28%. For the same compound, the growth inhibition under setting [1] is -9.82%.

Consider `Cc1onc(-c2ccccc2Cl)c1C(=O)N1CCN(c2nc3ccccc3s2)CC1`, for which the growth inhibition was 55.9% (inactive) and the condensed nuclei amounted to 7.24%. The growth inhibition under setting [1] was 62.8%.

As for `CCCCOC(=O)c1ccc(NC(=O)CSc2nncn2C)cc1`, the growth inhibition is 11.7% (inactive) and the condensed nuclei was determined as 2.84%. Moreover, under setting [1], the growth inhibition came to -49.6%.

Take `COc1cccc2c(=O)c(SC(F)(F)C(F)C(F)(F)F)c(C)[nH]c12` (centres undefined): the growth inhibition is 94% (active) and the condensed nuclei was determined as 36.9%. Also, under setting [1], the growth inhibition is 65.5%.

For the compound `CC(C)CCNc1nc2c(cc1C#N)COC(C)(C)C2`, the growth inhibition is 12.7% (inactive) and the condensed nuclei stood at 1.81%. In addition, the growth inhibition under setting [1] is 2.37%.

Regarding `Cc1cc(C)nc(N(C#N)CC(=O)N(c2ccccc2)C(C)C)n1`, the growth inhibition was -23.3% (inactive) and the condensed nuclei amounted to 7.69%. Further, the growth inhibition under setting [1] is -17.6%.

Consider `COc1ccc(C2CC(=O)c3sc(N)nc3C2)cc1` (centres undefined), for which the growth inhibition was 57.6% (inactive) and the condensed nuclei was found to be 1.99%. Further, the growth inhibition under setting [1] is 22.2%.

For `COC(=O)c1ccc(-c2sc3nc(N4CCOCC4)c4c(c3c2N)CCCC4)o1`, the growth inhibition was 89.6% (inactive) and the condensed nuclei amounted to 55.6%. Moreover, under setting [1], the growth inhibition is 82.9%.

With `Cc1ccccc1C(=O)c1ccc2c(c1)n(C)c(=O)n2C`, the growth inhibition is -2.53% (inactive) and the condensed nuclei was determined as 3.03%. Further, under setting [1], the growth inhibition is -7.19%.

On to `OCCN(CCO)c1ncnc2c1sc1nc(N3CCOCC3)c3c(c12)CCCC3`, for which the growth inhibition was 49.2% (inactive) and the condensed nuclei turned out to be 17.2%. Besides, the growth inhibition under setting [1] turned out to be 92.5%.

Turning to `Cc1cc(C(=O)O)c(CSc2ncn[nH]2)o1`, the growth inhibition was -5.63% (inactive) and the condensed nuclei is 6.05%. Moreover, the growth inhibition under setting [1] amounted to -62.3%.

In the case of `S=C(N=Nc1ccccc1)NNc1ccccc1`, the growth inhibition was 5.63% (inactive) and the condensed nuclei came to 9.9%. The growth inhibition under setting [1] was determined as 9.94%.

In the case of `Clc1ccccc1-c1nn2c(-c3ccccn3)nnc2s1`, the growth inhibition was -1.22% (inactive) and the condensed nuclei came out at 15.7%. Moreover, under setting [1], the growth inhibition is 21.5%.

Take `COC(=O)C1=C(C)N=C2SC(C)C(=O)N2C1/C=C/c1ccccc1OC` (centres undefined): the growth inhibition is -57.1% (inactive) and the condensed nuclei turned out to be 1.79%. Further, the growth inhibition under setting [1] is -59.2%.

For `CC1CCN(c2oc(-c3ccccc3Cl)nc2C#N)CC1`, the growth inhibition was 39.9% (inactive) and the condensed nuclei is 4.72%. Moreover, under setting [1], the growth inhibition worked out at -1.14%.

As to `CCOc1cccc(-c2nn3c(-c4ccco4)nnc3s2)c1`, the growth inhibition is 19.2% (inactive) and the condensed nuclei was 6.05%. Also, the growth inhibition under setting [1] was determined as -9.06%.

As to `COCCN(CCOC)C(=O)C12CCC(C)(C(=O)C1)C2(C)C` (centres undefined), the growth inhibition was 31.4% (inactive) and the condensed nuclei is 10.7%. Moreover, the growth inhibition under setting [1] was -4.4%.

For the compound `C=CCc1cccc(/C=N/c2ncn[nH]2)c1O`, the growth inhibition is -6.01% (inactive) and the condensed nuclei was found to be 2.92%. For the same compound, under setting [1], the growth inhibition was -17.7%.

Consider `COC(=O)NC(Nc1sc2c(c1C(N)=O)CCCC2)(C(=O)OC)C(F)(F)F` (centres undefined), for which the growth inhibition was -86.9% (inactive) and the condensed nuclei is 3.2%. Further, the growth inhibition under setting [1] was -40.6%.

Consider `CCOC(=O)c1ccc(N=Cc2nc(-c3ccccc3)oc2OC(C)=O)cc1`, for which the growth inhibition is 6.56% (inactive) and the condensed nuclei stood at 12.1%. Under setting [1], the growth inhibition was found to be -17.5%.

On to `O=C1c2ccccc2C(=O)C1c1ccc2ccccc2n1`, for which the growth inhibition is 18.9% (inactive) and the condensed nuclei was found to be 4.03%. The growth inhibition under setting [1] is 7.1%.

For the compound `Cc1cc(C)n(CC2CC(=O)N(c3cc(Cl)cc(Cl)c3)C2=O)n1` (centres undefined), the growth inhibition is -36.8% (inactive) and the condensed nuclei worked out at 2.19%. For the same compound, the growth inhibition under setting [1] is -33.9%.

On to `CCOC(=O)CC(=O)CSc1nc2c(cc1C#N)CCCCCC2`, for which the growth inhibition is -4.76% (inactive) and the condensed nuclei came out at 6.69%. Further, the growth inhibition under setting [1] was -61.7%.

For the compound `N#Cc1nc(COc2ccc(Cl)cc2)oc1N1CCN(Cc2ccccc2)CC1`, the growth inhibition was 85.7% (inactive) and the condensed nuclei came out at 7.69%. In addition, the growth inhibition under setting [1] was 70.5%.

With `CCCCSc1nc(N)c(C#N)c(-c2cccs2)c1C#N`, the growth inhibition is 95.4% (active) and the condensed nuclei turned out to be 41.7%. Further, the growth inhibition under setting [1] worked out at 86.1%.

In the case of `COC(=O)[C@@H](N)Cc1ccc(O)cc1`, the growth inhibition is -11.9% (inactive) and the condensed nuclei was 9.88%. Under setting [1], the growth inhibition is 12.5%.

As for `Clc1ccc2[nH]c3c(NCCCN4CCOCC4)ncnc3c2c1`, the growth inhibition is 88.5% (inactive) and the condensed nuclei was determined as 45.3%. Further, the growth inhibition under setting [1] is 96.8%.

As for `Cc1cc(C)n(Cc2ccc(C(=O)NCCC3=CCCCC3)o2)n1`, the growth inhibition was -19.5% (inactive) and the condensed nuclei is 3.56%. For the same compound, the growth inhibition under setting [1] came out at 3.39%.

As to `Cc1cccc(-n2ncc3c(NCc4ccco4)ncnc32)c1`, the growth inhibition was 88.8% (inactive) and the condensed nuclei turned out to be 12.1%. Besides, under setting [1], the growth inhibition is 83.6%.

`CCCCCOc1ccccc1C(=O)NCC(=O)O`: the growth inhibition is -69.1% (inactive) and the condensed nuclei worked out at 1.44%. Also, the growth inhibition under setting [1] came out at -28.9%.

Take `CC[N+](C)(CC)CCOC(=O)C(O)(c1ccccc1)C1CCCCC1` (centres undefined): the growth inhibition is -74.7% (inactive) and the condensed nuclei is 4.12%. In addition, the growth inhibition under setting [1] is -22.9%.

`CCOC(=O)c1ccc(NC(=O)CCC(CC)C(=O)O)cc1` (centres undefined): the growth inhibition was -26.9% (inactive) and the condensed nuclei was found to be 2.9%. Besides, the growth inhibition under setting [1] is -22.9%.

Regarding `CN1CCc2nc(SCC(=O)Nc3ccc(Cl)cc3)c(C#N)cc2C1`, the growth inhibition was 54.4% (inactive) and the condensed nuclei turned out to be 17.3%. In addition, the growth inhibition under setting [1] is 55.6%.

Turning to `CCO/C(C)=N/n1c2nc3ccccc3nc2c2c(=O)n(Cc3ccccc3Cl)c(C)nc21`, the growth inhibition was -20.7% (inactive) and the condensed nuclei stood at 2.79%. Further, under setting [1], the growth inhibition was -31%.
